# PMC5540273 (PLoS ONE, 2017)
# Key:
# Conditions in all cases: concentration: 1 μM, replicates: in singlicate; n = 1
# [1] = tested on: T1, ERK1
# T1 construct: gene MAPK3
# [2] = tested on: T2, ERK2
# T2 construct: gene MAPK1
# [3] = tested on: T3, ERK3
# T3 construct: gene MAPK6
# [4] = tested on: T4, ERK4
# T4 construct: gene MAPK4
# [5] = tested on: T5, ERK5
# T5 construct: gene MAPK7
# [6] = tested on: T6, ERK8
# T6 construct: gene MAPK15
# [7] = tested on: ERN1
# [8] = tested on: T7, FAK
# T7 construct: gene PTK2
# [9] = tested on: FER
# [10] = tested on: FES
# 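Further: KINOMEscan kinase panel screen.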
compound,measurement,setting,value
C[C@@H](Oc1cc(-n2cnc3cc(-c4ccnc(NCCS(C)(=O)=O)c4)ccc32)sc1C(N)=O)c1ccccc1Cl [GSK907232],%Inh,[1],0%
same,%Inh,[2],0%
same,%Inh,[3],0%
same,%Inh,[4],19%
same,%Inh,[5],0%
same,%Inh,[6],76%
same,%Inh,[7],0%
same,%Inh,[8],0%
same,%Inh,[9],21%
same,%Inh,[10],0%
CN(C)Cc1ccc(-c2ccc3c(Nc4ccc(Oc5ccccn5)cc4)ccnc3c2)o1 [GW567148],%Inh,[1],0%
same,%Inh,[2],0%
same,%Inh,[3],0%
same,%Inh,[4],0%
same,%Inh,[5],0%
same,%Inh,[6],23%
same,%Inh,[7],0%
same,%Inh,[8],0%
same,%Inh,[9],20%
same,%Inh,[10],5%
O=C(Nc1cccc(-c2nn3ccccc3c2-c2ccnc(Nc3cccc(F)c3)n2)c1)c1c(F)ccc(F)c1Cl [GSK357952],%Inh,[1],0%
same,%Inh,[2],0%
same,%Inh,[3],0%
same,%Inh,[4],0%
same,%Inh,[5],0%
same,%Inh,[6],20%
same,%Inh,[7],17%
same,%Inh,[8],0%
same,%Inh,[9],45%
same,%Inh,[10],6%
Cl.c1ccc(-c2ccc3c(Nc4ccc5[nH]ccc5c4)ccnc3c2)nc1 [GW440138],%Inh,[1],8%
same,%Inh,[2],0%
same,%Inh,[3],0%
same,%Inh,[4],6%
same,%Inh,[5],0%
same,%Inh,[6],0%
same,%Inh,[7],0%
same,%Inh,[8],0%
same,%Inh,[9],0%
same,%Inh,[10],0%
COc1cc(Nc2nccc(N3CCC(NC(=O)Nc4cccc(C(C)=O)c4)C3)n2)cc(OC)c1OC (centres unmarked) [GSK1379753],%Inh,[1],0%
same,%Inh,[2],0%
same,%Inh,[3],9%
same,%Inh,[4],15%
same,%Inh,[5],0%
same,%Inh,[6],0%
same,%Inh,[7],5%
same,%Inh,[8],0%
same,%Inh,[9],22%
same,%Inh,[10],0%
Cl.Cl.NCC(NC(=O)c1cc(-c2ccccc2)c(-c2ccnc3[nH]ccc23)s1)c1ccccc1 (centres unmarked) [GSK1321561],%Inh,[1],6%
same,%Inh,[2],16%
same,%Inh,[3],0%
same,%Inh,[4],8%
same,%Inh,[5],0%
same,%Inh,[6],0%
same,%Inh,[7],0%
same,%Inh,[8],0%
same,%Inh,[9],36%
same,%Inh,[10],0%
CSc1cccc2c(-c3ccncn3)c(-c3ccc(F)cc3)nn12 [GW514786],%Inh,[1],14%
same,%Inh,[2],6%
same,%Inh,[3],0%
same,%Inh,[4],5%
same,%Inh,[5],0%
same,%Inh,[6],0%
same,%Inh,[7],12%
same,%Inh,[8],0%
same,%Inh,[9],17%
same,%Inh,[10],0%
COc1cccc(C(=O)Nc2cccc(Oc3ccc4nc(NC(=O)C5CC5)cn4n3)c2)c1,%Inh,[1],4%
same,%Inh,[2],6%
same,%Inh,[3],0%
same,%Inh,[4],0%
same,%Inh,[5],0%
same,%Inh,[6],14%
same,%Inh,[7],0%
same,%Inh,[8],1%
same,%Inh,[9],0%
same,%Inh,[10],0%
Cl.Cl.NCC(NCc1ccc(-c2ccnc3[nH]ccc23)s1)c1ccccc1 (centres unmarked) [GSK1321565],%Inh,[1],0%
same,%Inh,[2],0%
same,%Inh,[3],2%
same,%Inh,[4],0%
same,%Inh,[5],2%
same,%Inh,[6],18%
same,%Inh,[7],17%
same,%Inh,[8],19%
same,%Inh,[9],46%
same,%Inh,[10],0%
Fc1ccc(-c2ncn(C3CCNCC3)c2-c2ccnc(Oc3ccc(-c4ccccc4)cc3)n2)cc1 [SB-245391],%Inh,[1],47%
same,%Inh,[2],2%
same,%Inh,[3],0%
same,%Inh,[4],15%
same,%Inh,[5],9%
same,%Inh,[6],31%
same,%Inh,[7],45%
same,%Inh,[8],12%
same,%Inh,[9],0%
same,%Inh,[10],27%
Cc1ccc(F)c(C(=O)Nc2cccc(-c3nn4ccccc4c3-c3ccnc(Nc4cccc(F)c4)n3)c2)c1F [GSK361061],%Inh,[1],26%
same,%Inh,[2],0%
same,%Inh,[3],16%
same,%Inh,[4],21%
same,%Inh,[5],0%
same,%Inh,[6],0%
same,%Inh,[7],25%
same,%Inh,[8],0%
same,%Inh,[9],40%
same,%Inh,[10],0%
COC(=O)Nc1nc2ccc(Oc3ccc(NC(=O)Nc4cc(C(F)(F)F)ccc4F)cc3)cc2n1C.Cl [GW692089],%Inh,[1],0%
same,%Inh,[2],0%
same,%Inh,[3],0%
same,%Inh,[4],0%
same,%Inh,[5],0%
same,%Inh,[6],72%
same,%Inh,[7],0%
same,%Inh,[8],0%
same,%Inh,[9],21%
same,%Inh,[10],3%
O=C(O)C(F)(F)F.O=C(O)C(F)(F)F.O=c1[nH]ccc2nc(N[C@@H]3CCCNC3)nc(Nc3ccc(S(=O)(=O)N4CCOCC4)cc3)c12 [GSK2177277],%Inh,[1],59%
same,%Inh,[2],72%
same,%Inh,[3],100%
same,%Inh,[4],100%
same,%Inh,[5],58%
same,%Inh,[6],99.2%
same,%Inh,[7],60%
same,%Inh,[8],86%
same,%Inh,[9],95.4%
same,%Inh,[10],68%
FC(F)(F)c1ccc(/C=C/c2cncnc2Nc2ccc3[nH]c(Cc4ccccc4)nc3c2)cc1 [GW709199],%Inh,[1],0%
same,%Inh,[2],0%
same,%Inh,[3],0%
same,%Inh,[4],9%
same,%Inh,[5],12%
same,%Inh,[6],21%
same,%Inh,[7],0%
same,%Inh,[8],21%
same,%Inh,[9],0%
same,%Inh,[10],38%
COc1cccc(C2=C(Nc3ccc(Cl)c(C(=O)O)c3)C(=O)NC2=O)c1 [SB-390769],%Inh,[1],10%
same,%Inh,[2],0%
same,%Inh,[3],0%
same,%Inh,[4],19%
same,%Inh,[5],0%
same,%Inh,[6],0%
same,%Inh,[7],100%
same,%Inh,[8],0%
same,%Inh,[9],7%
same,%Inh,[10],0%
Nc1ncc(-c2cccnc2)c2scc(-c3ccc4c(c3)CCN4C(=O)Cc3ccccc3)c12 [GSK683281],%Inh,[1],0%
same,%Inh,[2],11%
same,%Inh,[3],4%
same,%Inh,[4],21%
same,%Inh,[5],0%
same,%Inh,[6],0%
same,%Inh,[7],35%
same,%Inh,[8],0%
same,%Inh,[9],33%
same,%Inh,[10],0%
Nc1n[nH]c2cnc(-c3ccccc3)cc12 [SB-642124],%Inh,[1],0%
same,%Inh,[2],0%
same,%Inh,[3],0%
same,%Inh,[4],25%
same,%Inh,[5],0%
same,%Inh,[6],6%
same,%Inh,[7],13%
same,%Inh,[8],0%
same,%Inh,[9],0%
same,%Inh,[10],0%
COc1ccc(Nc2nccc(NCCNC(=O)c3cc4ccccc4s3)n2)cc1 [GSK1379896],%Inh,[1],0%
same,%Inh,[2],0%
same,%Inh,[3],0%
same,%Inh,[4],0%
same,%Inh,[5],0%
same,%Inh,[6],0%
same,%Inh,[7],0%
same,%Inh,[8],11%
same,%Inh,[9],12%
same,%Inh,[10],0%
CC(=O)N1CCN(c2ccc(Nc3nccc(-c4sc(C(C)C)nc4-c4cccc(NS(=O)(=O)c5cccc(Cl)c5)c4)n3)cn2)CC1 [GSK1660437],%Inh,[1],0%
same,%Inh,[2],98.8%
same,%Inh,[3],0%
same,%Inh,[4],0%
same,%Inh,[5],0%
same,%Inh,[6],66%
same,%Inh,[7],44%
same,%Inh,[8],3%
same,%Inh,[9],35%
same,%Inh,[10],0%
CCCCc1nn2ncccc2c1-c1ccnc(Nc2ccc(N3CCN(C)CC3)cc2)n1 [GW684941],%Inh,[1],0%
same,%Inh,[2],0%
same,%Inh,[3],46%
same,%Inh,[4],0%
same,%Inh,[5],0%
same,%Inh,[6],63%
same,%Inh,[7],0%
same,%Inh,[8],0%
same,%Inh,[9],47%
same,%Inh,[10],14%
Cn1cc(-c2[nH]c3cc(NC(=O)[C@H](N)C4CCCCC4)cc4c3c2C=NNC4=O)cn1,%Inh,[1],33%
same,%Inh,[2],22%
same,%Inh,[3],0%
same,%Inh,[4],6%
same,%Inh,[5],27%
same,%Inh,[6],55%
same,%Inh,[7],21%
same,%Inh,[8],5%
same,%Inh,[9],13%
same,%Inh,[10],0%
Cn1cc(-c2ccc3c(c2)CCN3C(=O)Cc2cccc(F)c2)c2c(N)ncnc21 [GSK2603358],%Inh,[1],0%
same,%Inh,[2],6%
same,%Inh,[3],0%
same,%Inh,[4],26%
same,%Inh,[5],2%
same,%Inh,[6],0%
same,%Inh,[7],3%
same,%Inh,[8],0%
same,%Inh,[9],35%
same,%Inh,[10],0%
Cc1cccc(NC(=O)Nc2ccc(Oc3ncnc4ccn(C)c34)cc2)c1,%Inh,[1],0%
same,%Inh,[2],20%
same,%Inh,[3],0%
same,%Inh,[4],0%
same,%Inh,[5],0%
same,%Inh,[6],12%
same,%Inh,[7],0%
same,%Inh,[8],5%
same,%Inh,[9],0%
same,%Inh,[10],0%
COc1cc2c(cc1OCCN1CCNCC1)ncc1c3ccc(C#N)cc3[nH]c21,%Inh,[1],0%
same,%Inh,[2],0%
same,%Inh,[3],0%
same,%Inh,[4],23%
same,%Inh,[5],15%
same,%Inh,[6],12%
same,%Inh,[7],44%
same,%Inh,[8],10%
same,%Inh,[9],0%
same,%Inh,[10],2%
CCc1ccc(-c2ccc3c(c2)-c2c(cnn2C)S(=O)(=O)N3C)cc1,%Inh,[1],4%
same,%Inh,[2],6%
same,%Inh,[3],0%
same,%Inh,[4],0%
same,%Inh,[5],0%
same,%Inh,[6],0%
same,%Inh,[7],0%
same,%Inh,[8],38%
same,%Inh,[9],0%
same,%Inh,[10],0%
O=C(Nc1cccc(-c2nn3ccccc3c2-c2ccnc(Nc3cccc(C(F)(F)F)c3)n2)c1)c1c(F)cccc1F [GSK292658],%Inh,[1],0%
same,%Inh,[2],0%
same,%Inh,[3],0%
same,%Inh,[4],0%
same,%Inh,[5],0%
same,%Inh,[6],9%
same,%Inh,[7],0%
same,%Inh,[8],0%
same,%Inh,[9],3%
same,%Inh,[10],0%
CN(c1ccc(NC(=O)Nc2cc(C(F)(F)F)ccc2F)cc1)c1ccnc(Nc2ccc(S(N)(=O)=O)cc2)n1 [GW809893],%Inh,[1],0%
same,%Inh,[2],0%
same,%Inh,[3],0%
same,%Inh,[4],0%
same,%Inh,[5],79%
same,%Inh,[6],98.6%
same,%Inh,[7],5%
same,%Inh,[8],98.8%
same,%Inh,[9],84%
same,%Inh,[10],72%
O=C(Nc1cccc(-c2nn3ncccc3c2-c2ccnc(Nc3ccccc3)n2)c1)c1c(F)cccc1F [GSK198271],%Inh,[1],0%
same,%Inh,[2],6%
same,%Inh,[3],0%
same,%Inh,[4],20%
same,%Inh,[5],4%
same,%Inh,[6],0%
same,%Inh,[7],32%
same,%Inh,[8],0%
same,%Inh,[9],45%
same,%Inh,[10],6%
COc1cc(Nc2nccc(-c3c(-c4cccc(NC(=O)c5c(F)cccc5F)c4)nn4ncccc34)n2)cc(OC)c1OC [GSK327238],%Inh,[1],6%
same,%Inh,[2],15%
same,%Inh,[3],3%
same,%Inh,[4],29%
same,%Inh,[5],68%
same,%Inh,[6],0%
same,%Inh,[7],30%
same,%Inh,[8],38%
same,%Inh,[9],77%
same,%Inh,[10],50%
CCn1c(-c2nonc2N)nc2c(C#CC(C)(C)O)nc(OC[C@H](N)c3ccccc3)cc21 [GSK943949],%Inh,[1],0%
same,%Inh,[2],3%
same,%Inh,[3],0%
same,%Inh,[4],0%
same,%Inh,[5],0%
same,%Inh,[6],7%
same,%Inh,[7],4%
same,%Inh,[8],0%
same,%Inh,[9],0%
same,%Inh,[10],0%
O=c1[nH]cc(-c2ccc(N3CCOCC3)cc2)c2sc(-c3cn[nH]c3)cc12 [GSK2276055],%Inh,[1],0%
same,%Inh,[2],0%
same,%Inh,[3],0%
same,%Inh,[4],19%
same,%Inh,[5],0%
same,%Inh,[6],0%
same,%Inh,[7],11%
same,%Inh,[8],0%
same,%Inh,[9],0%
same,%Inh,[10],0%
Cc1ccc(S(=O)(=O)Nc2ccc(Nc3nccc(Nc4cccc5[nH]ncc45)n3)cc2)cc1 [GSK581271],%Inh,[1],0%
same,%Inh,[2],0%
same,%Inh,[3],0%
same,%Inh,[4],5%
same,%Inh,[5],0%
same,%Inh,[6],28%
same,%Inh,[7],0%
same,%Inh,[8],0%
same,%Inh,[9],7%
same,%Inh,[10],0%
